# According to PubChem BioAssay (Tox21):
# Several values for one entry are separate records, joined by “and”; a condition that tells them apart may be missing. Identical values can stand only once. Records with an inconclusive call do not appear. Entries that show only a call come without a potency. Activity calls are given as the source filed them. Unless noted, calls follow the shape of the dose curve; as a rule, active = well fitted curve in the direction sought with a large enough effect in the repeat runs; inconclusive = weak or mixed curves; inactive = no such curve, though single readings can be large; an effect the other way counts as inactive or inconclusive.
# How the values were obtained:
# [1] = qHTS assay to identify small molecule antagonists of the androgen receptor (AR) signaling pathway using the MDA cell line in the presence of 0.5 nM R1881 - cell viability counter screen (AID 1259242); also: nearly all actives have a fitted effect of over 45% in size
# Summary of the method: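 Cells seeded at 3,000/well and allowed 5 hr at 37C, 0% CO2 before compound transfer and R1881 (0.5 nM final) addition; 16 hr later, live-cell protease fluorescence indicated cytotoxicity.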
# [2] = qHTS assay to identify small molecule HDAC inhibitors (AID 1259364); also: potency is read from the fitted curve at half-maximal effect;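 also: wild-type HCT-116 cells with endogenous class I/II HDAC activity; nearly all actives have a fitted effect of over 45% in size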
# Summary of the method: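 HCT-116 wt cells, 1,500/well, overnight attach. Compounds (DMSO) 2 h, 37 °C. HDAC-Glo I/II, 30 min RT. Luminescence.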
# [3] = qHTS assay to identify small molecule HDAC inhibitors - cell viability counter screen (AID 1259365); also: nearly all actives have a fitted effect of over 50% in size; also: potency is read from the fitted curve at half-maximal effect
# Summary of the method: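 Cytotoxicity was gauged in wild-type HCT-116 cells after a brief 2hr treatment with DMSO-dissolved compounds at 37C and 5% CO2, using CellTiter-Glo luminescence developed for 30min at room temperature.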
# [4] = qHTS assay to identify small molecule agonists of the sonic hedgehog signaling (Shh) pathway (AID 1259368; calls by dose curve; also: nearly all actives have a fitted effect of over 15% in size; also: potency is read from the fitted curve at half-maximal effect)
# Summary of the method: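 Following a 24 hr incubation with DMSO-dissolved compounds at 37 C, 5% CO2, Gli1-Luc NIH/3T3-derived cells received luciferase reagent for 30 min at room temperature prior to luminescence measurement.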
# [5] = qHTS assay to identify small molecule antagonists of the sonic hedgehog signaling (Shh) pathway (AID 1259369; calls by dose curve; also: nearly all actives have a fitted effect of over 45% in size; also: potency is read from the fitted curve at half-maximal effect)
# Summary of the method: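 Read-out is luminescence from a firefly luciferase gene controlled by the Gli1 response element, in 3T3Gli1-Luc cells pre-incubated 4hr then exposed to compounds and conditioned medium for 24hr.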
# [6] = qHTS assay to identify small molecule antagonists of the sonic hedgehog signaling (Shh) pathway - cell viability counter screen (AID 1259367); also: nearly all actives have a fitted effect of over 55% in size; also: potency is read from the fitted curve at half-maximal effect
# Summary of the method: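 Cytotoxicity was assessed in parallel with Shh reporter activity by measuring live-cell protease fluorescence (CellTiter-Fluor) in NIH/3T3 cells stably carrying Gli1-Luc, treated with compound under conditioned medium stimulation for 23 hr plus 1 hr reagent incubation.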
# [7] = qHTS assay to identify small molecule phospholipidosis (PLD) inducers (AID 1259344; active = well fitted curve in the direction sought with a large enough effect; an effect the other way counts as inactive or inconclusive)
# Summary of the method: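 Cells (HepG2, 900 per well) attach for 4 h, receive LipidTOX Red and compound together, incubate 24 h at 37 C, are fixed 30 min with paraformaldehyde/Hoechst, then imaged at one site per well.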
# [8] = qHTS assay to identify small molecule agonists of the sonic hedgehog signaling (Shh) pathway - cell viability counter screen (AID 1259366); also: nearly all actives have a fitted effect of over 50% in size; also: potency is read from the fitted curve at half-maximal effect
# Summary of the method: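 Stable Gli1-Luc NIH/3T3 clone, 2,000 cells/well. Compound exposure 24hr at 37C. Read-out: CellTiter-Fluor fluorescence.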
# [9] = target: Androgen receptor (Homo sapiens) (UniProt P10275); test: qHTS assay to identify small molecule antagonists of the androgen receptor (AR) signaling pathway using the MDA cell line in the presence of 0.5 nM R1881 (AID 1259243); also: nearly all actives have a fitted effect of over 50% in size; also: potency is read from the fitted curve at half-maximal effect
# Summary of the method: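 Luminescence from an AR/GR-responsive MMTV-luciferase construct in MDA-kb2 breast carcinoma cells, read 30 min after ONE-Glo, following 16 hr co-treatment with compounds and 0.5 nM R1881.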
# [10] = target: Estrogen receptor (Homo sapiens) (UniProt P03372); test: qHTS assay to identify small molecule antagonists of the estrogen receptor alpha (ER-alpha) signaling pathway using the BG1 cell line in the presence of 0.1 nM 17-beta-estradiol (AID 1259244); also: nearly all actives have a fitted effect of over 50% in size; also: potency is read from the fitted curve at half-maximal effect
# Summary of the method: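 Luciferase signal from VM7Luc4E2 ERE-reporter cells, co-dosed with test compound and 0.1 nM final 17beta-estradiol for 22 h, read with ONE-Glo.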
# Chain of Androgen receptor (Homo sapiens) (P10275 whole entry, looked up): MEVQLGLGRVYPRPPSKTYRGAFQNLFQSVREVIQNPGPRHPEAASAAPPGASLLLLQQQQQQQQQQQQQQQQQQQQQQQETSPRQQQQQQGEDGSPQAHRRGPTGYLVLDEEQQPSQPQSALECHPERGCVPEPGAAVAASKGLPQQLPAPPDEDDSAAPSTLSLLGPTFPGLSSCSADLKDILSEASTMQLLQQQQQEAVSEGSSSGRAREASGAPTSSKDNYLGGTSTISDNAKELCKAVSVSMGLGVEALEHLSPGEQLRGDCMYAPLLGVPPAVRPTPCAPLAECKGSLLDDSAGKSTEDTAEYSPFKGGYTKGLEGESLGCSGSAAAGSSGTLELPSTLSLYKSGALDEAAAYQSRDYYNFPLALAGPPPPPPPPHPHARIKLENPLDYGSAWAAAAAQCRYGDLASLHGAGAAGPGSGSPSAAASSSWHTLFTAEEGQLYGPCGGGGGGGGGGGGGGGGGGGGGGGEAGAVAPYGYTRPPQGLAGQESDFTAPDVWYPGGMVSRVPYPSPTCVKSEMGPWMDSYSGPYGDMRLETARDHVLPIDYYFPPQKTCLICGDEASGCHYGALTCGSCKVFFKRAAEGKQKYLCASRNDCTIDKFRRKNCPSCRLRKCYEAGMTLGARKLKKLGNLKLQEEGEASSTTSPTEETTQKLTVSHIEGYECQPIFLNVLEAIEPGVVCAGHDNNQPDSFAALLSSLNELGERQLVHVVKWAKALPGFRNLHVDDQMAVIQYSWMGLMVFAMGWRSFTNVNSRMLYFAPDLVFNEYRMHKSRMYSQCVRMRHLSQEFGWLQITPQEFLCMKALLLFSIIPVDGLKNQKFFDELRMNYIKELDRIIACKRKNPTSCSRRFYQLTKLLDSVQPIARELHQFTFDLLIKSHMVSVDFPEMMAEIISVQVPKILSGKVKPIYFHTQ
# Chain of Estrogen receptor (Homo sapiens) (P03372 whole entry, looked up): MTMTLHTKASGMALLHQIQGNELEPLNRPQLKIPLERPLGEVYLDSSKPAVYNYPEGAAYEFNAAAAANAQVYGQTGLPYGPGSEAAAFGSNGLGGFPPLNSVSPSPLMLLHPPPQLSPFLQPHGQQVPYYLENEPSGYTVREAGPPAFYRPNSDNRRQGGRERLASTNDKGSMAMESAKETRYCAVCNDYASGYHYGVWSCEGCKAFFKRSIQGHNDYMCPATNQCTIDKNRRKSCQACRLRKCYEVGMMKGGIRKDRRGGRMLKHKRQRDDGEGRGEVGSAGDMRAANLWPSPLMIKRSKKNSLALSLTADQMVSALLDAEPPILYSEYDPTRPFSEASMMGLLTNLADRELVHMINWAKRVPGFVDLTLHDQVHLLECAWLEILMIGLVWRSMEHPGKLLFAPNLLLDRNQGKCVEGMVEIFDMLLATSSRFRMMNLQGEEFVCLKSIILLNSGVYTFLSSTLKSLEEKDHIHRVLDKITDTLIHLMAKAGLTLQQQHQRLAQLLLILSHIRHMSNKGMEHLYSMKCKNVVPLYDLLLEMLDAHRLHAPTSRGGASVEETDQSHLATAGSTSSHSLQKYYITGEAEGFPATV
SMILES,Potency [1],Potency [2],Potency [3],Potency [4],Potency [5],Potency [6],Potency [7],Potency [8],Potency [9],Potency [10]
O=C1NCN(c2ccccc2)C12CCN(CC1COc3ccccc3O1)CC2 (stereo unspecified),inactive,inactive,inactive,inactive,inactive,,,,,
ClC(Cl)=C(Cl)Cl,inactive,inactive,inactive,inactive,inactive,inactive,,,,
c1ccc2c(c1)OCC(C1=NCCN1)O2 (stereo unspecified),inactive,,inactive,inactive,0.376 µM (active),,inactive,,,
CC(C)[C@H](C(=O)O[C@H](C#N)c1cccc(Oc2ccccc2)c1)c1ccc(Cl)cc1,inactive,inactive,inactive,inactive,,inactive,,,,
CCOc1cc(C(C)(C)C)ccc1C1COC(c2c(F)cccc2F)=N1 (stereo unspecified),inactive,inactive,inactive,inactive,2.95 µM (active),inactive,,inactive,,
CN(C)CCc1c[nH]c2cccc(O)c12,inactive,,inactive,inactive,53.9 µM (active),,inactive,,,
C=CCOC(N)=O,inactive,inactive,inactive,,inactive,inactive,,inactive,,
Clc1ccc(COC(Cn2ccnc2)c2ccc(Cl)cc2Cl)cc1 (stereo unspecified),inactive,,inactive,inactive,11.4 µM (active),,inactive,36 µM (active) and 27.2 µM (active),,
CCOP(=S)(OCC)SCS(=O)(=O)C(C)(C)C,inactive,inactive,inactive,inactive,,,,,,
N#Cc1ccccc1Cl,inactive,inactive,inactive,,inactive,inactive,,inactive,,
NC(=O)c1ccc(N)nc1,inactive,inactive,inactive,inactive,inactive,inactive,,inactive,,
O=S(=O)(c1ccc(Cl)cc1)c1ccc(Cl)cc1,inactive,inactive,inactive,inactive,,,inactive,inactive,,
N#Cc1c(-c2ccc(Cl)cc2)[nH]c(C(F)(F)F)c1Br,,inactive,inactive,inactive,0.77 µM (active),27.3 µM (active),,,0.433 µM (active),0.611 µM (active)
CC1(C)C(/C=C(\Cl)C(F)(F)F)C1C(=O)OC(C#N)c1cccc(Oc2ccccc2)c1 (stereo unspecified),inactive,inactive,inactive,inactive,inactive,,,,,
SCc1ccco1,,inactive,inactive,inactive,,inactive,,inactive,,inactive
[CH3][Hg][Cl],,27.2 µM (active),,inactive,,68.4 µM (active),,4.84 µM (active),19.3 µM (active),inactive
C[C@@H](Oc1ccc(Cl)cc1Cl)C(=O)O,,inactive,inactive,inactive,,inactive,,inactive,,inactive
Nc1ccc([N+](=O)[O-])cc1Cl,,inactive,inactive,inactive,,inactive,,inactive,24.3 µM (active),inactive
c1ccc2cc3c(cc2c1)-c1cccc2cccc-3c12,,inactive,inactive,inactive,inactive,,,,3.02 µM (active),
COc1cccc2c1C(=O)c1c(O)c3c(c(O)c1C2=O)C[C@@](O)(C(=O)CO)CC3OC1CC(N2CCOC(OC)C2)C(O)C(C)O1 (stereo partly specified),,,inactive,inactive,0.0067 µM (active),0.168 µM (active),,,0.119 µM (active),0.15 µM (active)
ClC1=C(Cl)C2(Cl)C3C(Cl)C(Cl)CC3C1(Cl)C2(Cl)Cl (stereo unspecified),,,inactive,inactive,,inactive,,,60.9 µM (active) and 48.6 µM (active),inactive
Cc1cc(N=Nc2ccccc2C)ccc1N,,8.63 µM (active) and 4.86 µM (active),inactive,inactive,,27.3 µM (active) and 30.6 µM (active),,27.3 µM (active) and 30.6 µM (active),54.5 µM (active) and 48.6 µM (active),
COc1cccc(C(=O)CCN[C@@H](C)[C@H](O)c2ccccc2)c1,,inactive,inactive,inactive,23.7 µM (active),,,,29.8 µM (active),
C[As+](C)(C)CC(=O)[O-],,inactive,inactive,inactive,inactive,,,inactive,inactive,inactive
CC[C@H]1C[C@@H]2C[C@H]3c4[nH]c5ccc(OC)cc5c4CCN(C2)[C@@H]13,,inactive,inactive,inactive,12 µM (active),60.1 µM (active),inactive,53.5 µM (active),60.1 µM (active),
O=C(Cl)c1ccc(Cl)cc1,,inactive,inactive,inactive,inactive,inactive,,inactive,inactive,inactive
CCOP(=S)(OCC)OC(Cl)C(Cl)(Cl)Cl (stereo unspecified),inactive,,inactive,inactive,inactive,inactive,,inactive,,
CC(O)C#N (stereo unspecified),,inactive,inactive,inactive,inactive,,,inactive,inactive,inactive

SMILES,Potency [1],Potency [2],Potency [3],Potency [4],Potency [5],Potency [6],Potency [7],Potency [8],Potency [9],Potency [10]
O=C(Nc1ccc2[nH]ccc2c1)c1cc2cc(F)ccc2n1Cc1cccc(F)c1,,inactive,inactive,inactive,24.3 µM (active),68.6 µM (active),,43.3 µM (active),,inactive
N#C/C=C/c1ccccc1,,inactive,inactive,inactive,inactive,inactive,,inactive,inactive,inactive
CN(CCCC(O)c1cccnc1)N=O (stereo unspecified),,inactive,inactive,inactive,inactive,inactive,,inactive,inactive,inactive
Oc1cccc(-c2ccccc2)c1,,inactive,inactive,inactive,,inactive,,inactive,,inactive
C[C@H]1CC[C@@H]2[C@@H](C)[C@H]3[C@H](C[C@H]4[C@@H]5CC=C6CC(O[C@@H]7O[C@H](CO)[C@H](O)[C@H](O[C@@H]8O[C@H](CO)[C@@H](O)[C@H](O)[C@H]8O)[C@H]7O[C@H]7O[C@@H](C)[C@H](O)[C@@H](O)[C@H]7O)CC[C@]6(C)[C@H]5CC[C@]34C)N2C1 (stereo partly specified),,inactive,28.2 µM (active),inactive,inactive,,inactive,,,inactive
Clc1ccc(Oc2ccccc2)cc1,,,inactive,,inactive,,,inactive,inactive,inactive
CCOP(=S)(OCC)SCS(=O)(=O)CC,,inactive,inactive,inactive,inactive,inactive,,inactive,inactive,inactive
CC(C)C1CCC(Cc2ccc(Cl)cc2)C1(O)Cn1cncn1 (stereo unspecified),,inactive,inactive,inactive,17.1 µM (active),53.9 µM (active),,48.1 µM (active),,48.1 µM (active)
CC(C)CC(C)N (stereo unspecified),,inactive,inactive,inactive,inactive,inactive,,inactive,,inactive
FC(Cl)(Cl)Cl,,,inactive,inactive,inactive,inactive,,inactive,inactive,
ClC1=C(Cl)[C@]2(Cl)[C@@H]3[C@@H]4C[C@@H]([C@H]5O[C@@H]45)[C@@H]3[C@@]1(Cl)C2(Cl)Cl,,inactive,inactive,inactive,21.7 µM (active),,inactive,,,68.6 µM (active)
CC(C)(COCC1CO1)COCC1CO1 (stereo unspecified),,inactive,inactive,inactive,,inactive,,inactive,,inactive
Cc1ccc(CCl)cc1,,,inactive,inactive,inactive,inactive,,inactive,inactive,inactive
Cc1cc(C)cc(OP(=O)(Oc2cc(C)cc(C)c2)Oc2cc(C)cc(C)c2)c1,,inactive,inactive,inactive,inactive,inactive,,inactive,,inactive
O=[N+]([O-])c1cc([N+](=O)[O-])c2ccccc2c1,,,inactive,,,inactive,,inactive,4.33 µM (active),
CCN(CC)C(=S)[S-].CCN(CC)C(=S)[S-].[Zn+2],,34.1 µM (active),inactive,inactive,0.481 µM (active),1.08 µM (active),,1.21 µM (active),,1.08 µM (active)
Oc1c(Cl)c(Cl)cc(Cl)c1Cl,,,inactive,inactive,,inactive,,inactive,66.7 µM (active),
Oc1cc(Cl)c(Cl)c(Cl)c1,,,inactive,inactive,13 µM (active),,,inactive,46.1 µM (active),41 µM (active)
Oc1ccc(C2(c3ccc(O)cc3)c3ccccc3-c3ccccc32)cc1,,inactive,inactive,inactive,27.3 µM (active),27.3 µM (active),,54.5 µM (active),,1.72 µM (active)
CC(C)(c1ccc(O)c(-c2ccccc2)c1)c1ccc(O)c(-c2ccccc2)c1,,inactive,,inactive,,,,15.4 µM (active),30.6 µM (active),48.6 µM (active)
CSCCCN=C=S,inactive,inactive,,inactive,,inactive,,inactive,,
Cc1cc(C(F)(C(F)(F)F)C(F)(F)F)ccc1NC(=O)c1cccc(I)c1C(=O)NC(C)(C)CS(C)(=O)=O,,inactive,inactive,13.8 µM (active),,inactive,,inactive,,inactive
Oc1c(Br)c(Br)c(Br)c(Br)c1Br,,inactive,inactive,inactive,19.4 µM (active),inactive,,inactive,,
C=CC(=O)OCCCCOC(=O)C=C,,inactive,,inactive,,,,,,inactive
Clc1ccc(CCC(Cn2ccnc2)Sc2c(Cl)cccc2Cl)cc1 (stereo unspecified),,,inactive,,2.98 µM (active),inactive,inactive,inactive,,
CCCN(CCC)c1c([N+](=O)[O-])cc(S(N)(=O)=O)cc1[N+](=O)[O-],,inactive,,,4.86 µM (active),,inactive,54.5 µM (active),,
CN(C)C(=S)S,,inactive,inactive,inactive,4.95 µM (active) and 962 nM (active) and 3.44 µM (active),7 µM (active) and 4.82 µM (active) and 54.5 µM (active),,12.4 µM (active) and 6.07 µM (active) and 4.86 µM (active),,
